Experimental data taken from PubChem BioAssay (NCI).
The panel holds about 83,000 compounds, 20% with a hit somewhere; the sample as a whole holds those more often.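 The test compound was applied at a single concentration to cells in 96-well plates for 48 hours, and percent growth was recorded.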 A number with no mark means an inactive call. The source made the active and inactive calls. Rule for the calls: active = growth percent below 10; inactive = the rest.

Each compound was assayed on HCT-116 colon (assay: NCI-60 one-dose screen, 48 h (100 = growth as untreated, 0 = no growth, -100 = all killed)). Conditions: 10 µM.
COc1ccc2c(c1)/C(=C\c1c[nH]c3ccc(OC)cc13)C(=O)N2 showed a growth of 30.1%. For Cc1cc(N(CCCNc2ccnc3cc(Cl)ccc23)Cc2cccs2)nc(Cl)n1, the growth was 21.4%. COc1ccc(-c2nc3sc(C4CC4)nn3c2/C=C2/C(=O)Nc3ccc(OC)cc32)cc1 showed a growth of 66.3%. For COc1cc(-c2cc(/C=C/C(=O)c3ccc4c(c3)OCO4)[nH]n2)cc(OC)c1OC, the growth was 31.4%. Compound CC[C@H](C)C(=O)O[C@H]1CCC=C2C=C[C@H](C)C(CCC3C[C@@H](O)CC(=O)O3)[C@H]21 (stereo not given in full) has a growth of 46.4%. For CCOCCOCCOCCOCCOCCOCCOCCOCCOCCO (tested in a mixture with another compound), the growth was 3.57% (active).

Each compound was assayed on HCC-2998 colon in the same assay as above. Conditions: 10 µM.
For COc1ccc(S(=O)(=O)Nc2c(/C=C\c3cc(OC)c(OC)c(OC)c3)ccc(OC)c2O)cc1, the growth was 13.3%. Work on Cc1cn(C2CCCCO2)c(=O)nc1NO (stereo not given) yielded a growth of 101%. In the case of N=c1nc(N)ncn1-c1ccccc1, the growth is reported as 101%. In the case of CCCCCCCNc1nc(C=O)ncc1-c1ccc(C(F)(F)F)cc1, the growth is reported as 104%. For C/C(N)=C(\C#N)C(=O)c1ccccc1, the growth was 102%. For CC1CC(=O)OC(C)C1 (stereo not given), the growth was 92.5%. Cc1cc(=O)n2nnc3c4ccccc4ccc3n12 showed a growth of 105%. For COc1ccc(-c2nn(-c3cccc(NC(=O)c4cc(C(F)(F)F)cc(C(F)(F)F)c4)c3)cc2-c2ccncc2)cc1Cl, the growth was 71.1%. For Cc1ccc(S(=O)(=O)OCCN(CCOS(=O)(=O)c2ccc(C)cc2)c2c[nH]c(=O)[nH]c2=O)cc1, the growth was 128%.
